# From PubChem BioAssay AID1159580 (chemical genetic matrix, 2015)
# Several values for one entry are separate records, joined by “and”; a condition that tells them apart may be missing. Identical values can stand only once. In all, about 5,500 compounds went through this assay and about 2,000 (36%) were called active. Another 18% or so got no clear call; they are omitted. Cut-off read from the data, not from the text of the source: active = normalized growth mostly below about 0.91 (no sharp cut-off); inconclusive = no clear call, values can overlap the other calls; inactive = mostly above about 0.92. Some of the results follow.
# Assay: chemical genetic growth profiling, strain panel (AID 1159580);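 note: tested at 20 µM; growth read once vehicle control cultures reached saturation at 30 °C; 1 = growth at the plate median or of vehicle wells; lower values mean less growth of the strain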
# Settings: S. cerevisiae deletion strains, growth OD
structure (smiles),measurement,setting,value
C=CC(C1=CC(=O)C(OC)=CC1=O)c1ccccc1 (configuration not stated),normalized growth,"locus YAL013W, strain DEP1, stronger effect = lower value",0.908 (active)
same,normalized growth,"locus YAL021C, strain ccr4, stronger effect = lower value",1.04 (inactive)
same,normalized growth,"locus YAL026C, strain drs2, stronger effect = lower value",0.853 (active)
same,normalized growth,"locus YAL030W, strain snc1, stronger effect = lower value",0.92 (active)
same,normalized growth,"locus YBL061C, strain skt5, stronger effect = lower value",0.847 (active)
same,normalized growth,"locus YBR009C, strain hhf1, stronger effect = lower value",0.728 (active)
same,normalized growth,"locus YBR021W, strain FUR4, stronger effect = lower value",0.922 (inactive)
same,normalized growth,"locus YBR023C, strain chs3, stronger effect = lower value",0.85 (active)
same,normalized growth,"locus YBR171W, strain sec66, stronger effect = lower value",0.992 (inactive)
same,normalized growth,"locus YBR229C, strain ROT2, stronger effect = lower value",0.969 (inactive)
same,normalized growth,"locus YBR231C, strain swc5, stronger effect = lower value",0.947 (inactive)
same,normalized growth,"locus YBR279W, strain paf1, stronger effect = lower value",0.858 (active)
same,normalized growth,"locus YCL011C, strain gbp2, stronger effect = lower value",0.843 (active)
same,normalized growth,"locus YCL016C, strain dcc1, stronger effect = lower value",0.845 (active)
same,normalized growth,"locus YCL029C, strain bik1, stronger effect = lower value",0.948 (inactive)
same,normalized growth,"locus YCL061C, strain MRC1, stronger effect = lower value",0.911 (active)
same,normalized growth,"locus YCL069W, strain vba3, stronger effect = lower value",0.954 (inactive)
same,normalized growth,"locus YCR088W, strain abp1, stronger effect = lower value",0.969 (inactive)
same,normalized growth,"locus YDL005C, strain med2, stronger effect = lower value",1 (inactive)
same,normalized growth,"locus YDL035C, strain GPR1, stronger effect = lower value",0.825 (active)
same,normalized growth,"locus YDL040C, strain nat1, stronger effect = lower value",1 (inactive)
same,normalized growth,"locus YDL074C, strain BRE1, stronger effect = lower value",0.781 (inactive)
same,normalized growth,"locus YDL101C, strain DUN1, stronger effect = lower value",0.94 (inactive)
same,normalized growth,"locus YDL134C, strain PPH21, stronger effect = lower value",0.944 (inactive)
same,normalized growth,"locus YDL185W, strain tfp1, stronger effect = lower value",0.948 (inactive)
same,normalized growth,"locus YDL192W, strain arf1, stronger effect = lower value",0.843 (active)
same,normalized growth,"locus YDR001C, strain nth1, stronger effect = lower value",0.983 (inactive)
same,normalized growth,"locus YDR069C, strain doa4, stronger effect = lower value",0.982 (inactive)
same,normalized growth,"locus YDR101C, strain arx1, stronger effect = lower value",0.854 (active)
same,normalized growth,"locus YDR137W, strain rgp1, stronger effect = lower value",0.616 (active)
same,normalized growth,"locus YDR150W, strain NUM1, stronger effect = lower value",0.972 (inactive)
same,normalized growth,"locus YDR159W, strain sac3, stronger effect = lower value",0.85 (active)
same,normalized growth,"locus YDR162C, strain NBP2, stronger effect = lower value",0.607 (active)
same,normalized growth,"locus YDR195W, strain ref2",1.32 [resistant] (active)
same,normalized growth,"locus YDR297W, strain sur2, stronger effect = lower value",0.913 (active)
same,normalized growth,"locus YDR318W, strain mcm21, stronger effect = lower value",0.83 (active)
same,normalized growth,"locus YDR334W, strain swr1, stronger effect = lower value",0.999 (inactive)
same,normalized growth,"locus YDR335W, strain msn5, stronger effect = lower value",0.968 (inactive)
same,normalized growth,"locus YDR388W, stronger effect = lower value",0.907 (active)
same,normalized growth,"locus YDR392W, strain spt3, stronger effect = lower value",0.233 (active)
same,normalized growth,"locus YDR502C, strain sam2, stronger effect = lower value",0.902 (active)
same,normalized growth,"locus YEL003W, strain gim4, stronger effect = lower value",0.823 (active)
same,normalized growth,"locus YEL037C, strain rad23, stronger effect = lower value",0.993 (inactive)
same,normalized growth,"locus YEL061C, strain CIN8 (second series), stronger effect = lower value",0.966 (inactive)
same,normalized growth,"locus YEL061C, strain CIN8, stronger effect = lower value",0.932 (inactive)
same,normalized growth,"locus YER015W, strain faa2, stronger effect = lower value",0.815 (active)
same,normalized growth,"locus YER016W, strain bim1, stronger effect = lower value",0.985 (inactive)
same,normalized growth,"locus YER110C, stronger effect = lower value",0.936 (inactive)
same,normalized growth,"locus YER111C, strain swi4, stronger effect = lower value",0.977 (inactive)
same,normalized growth,"locus YER155C, strain BEM2 (second series), stronger effect = lower value",0.43 (active)
same,normalized growth,"locus YER155C, strain BEM2, stronger effect = lower value",0.956 (inactive)
same,normalized growth,"locus YER167W, strain BCK2, stronger effect = lower value",0.747 (active)
same,normalized growth,"locus YFR010W, strain ubp6, stronger effect = lower value",0.979 (inactive)
same,normalized growth,"locus YGL078C, strain dbp3, stronger effect = lower value",0.998 (inactive)
same,normalized growth,"locus YGL086W, strain mad1, stronger effect = lower value",0.853 (active)
same,normalized growth,"locus YGL167C, strain pmr1, stronger effect = lower value",0.973 (inactive)
same,normalized growth,"locus YGL173C, strain kem1, stronger effect = lower value",0.855 (active)
same,normalized growth,"locus YGL227W, strain vid30, stronger effect = lower value",0.963 (inactive)
same,normalized growth,"locus YGL240W, strain doc1, stronger effect = lower value",0.708 (active)
same,normalized growth,"locus YGL248W, strain PDE1, stronger effect = lower value",0.947 (inactive)
same,normalized growth,"locus YGL253W, strain hxk2, stronger effect = lower value",0.92 (inactive)
same,normalized growth,"locus YGR078C, strain PAC10, stronger effect = lower value",0.734 (active)
same,normalized growth,"locus YGR135W, strain pre9, stronger effect = lower value",0.864 (active)
same,normalized growth,"locus YGR229C, strain SMI1, stronger effect = lower value",0.692 (active)
same,normalized growth,"locus YGR252W, strain gcn5, stronger effect = lower value",0.854 (inactive)
same,normalized growth,"locus YHR013C, strain ard1, stronger effect = lower value",0.876 (inactive)
same,normalized growth,"locus YHR027C, strain rpn1, stronger effect = lower value",0.92 (active)
same,normalized growth,"locus YHR030C, strain SLT2, stronger effect = lower value",0.895 (active) and 0.797 (active)
same,normalized growth,"locus YHR079C, strain IRE1 (second series), stronger effect = lower value",0.908 (active)
same,normalized growth,"locus YHR079C, strain IRE1, stronger effect = lower value",0.824 (active)
same,normalized growth,"locus YHR094C, strain hxt1, stronger effect = lower value",0.956 (inactive)
same,normalized growth,"locus YHR129C, strain ARP1, stronger effect = lower value",0.88 (active)
same,normalized growth,"locus YHR142W, strain chs7, stronger effect = lower value",0.729 (active)
same,normalized growth,"locus YHR200W, strain rpn10, stronger effect = lower value",0.92 (active)
same,normalized growth,"locus YIL066C, strain RNR3, stronger effect = lower value",0.824 (active)
same,normalized growth,"locus YIL073C, strain SPO22, stronger effect = lower value",0.723 (inactive)
same,normalized growth,"locus YIL125W, strain kgd1, stronger effect = lower value",0.963 (inactive)
same,normalized growth,"locus YIR030C, strain dcg1, stronger effect = lower value",0.929 (inactive)
same,normalized growth,"locus YJL092W, strain hpr5, stronger effect = lower value",0.95 (inactive)
same,normalized growth,"locus YJL095W, strain BCK1 (second series), stronger effect = lower value",0.873 (active)
same,normalized growth,"locus YJL095W, strain BCK1, stronger effect = lower value",0.852 (inactive) and 0.869 (active)
same,normalized growth,"locus YJL115W, strain asf1, stronger effect = lower value",1 (inactive)
same,normalized growth,"locus YJL129C, strain trk1, stronger effect = lower value",0.947 (inactive)
same,normalized growth,"locus YJL134W, strain LCB3, stronger effect = lower value",0.96 (inactive)
same,normalized growth,"locus YJL154C, strain vps35, stronger effect = lower value",0.999 (inactive)
same,normalized growth,"locus YJL164C, strain tpk1, stronger effect = lower value",0.77 (active)
same,normalized growth,"locus YJL166W, strain qcr8, stronger effect = lower value",0.686 (active)
same,normalized growth,"locus YJL168C, strain set2, stronger effect = lower value",0.953 (inactive)
same,normalized growth,"locus YJL187C, strain SWE1 (second series), stronger effect = lower value",0.944 (inactive)
same,normalized growth,"locus YJL187C, strain SWE1, stronger effect = lower value",0.855 (active)
same,normalized growth,"locus YJR043C, strain POL32, stronger effect = lower value",0.768 (active)
same,normalized growth,"locus YJR066W, strain TOR1, stronger effect = lower value",0.858 (inactive)
